PubChem BioAssay (Tox21)
Results filed as inconclusive are left out. Activity calls are given as the source filed them. Unless noted, calls come from the whole dose curve.

Columns and labels:
[1] = Nuclear factor erythroid 2-related factor 2/antioxidant responsive element (Nrf2/ARE) small molecule agonists: qHTS cell viability counter screen in human keratinocytes (AID 1919968; active = well fitted curve in the direction sought with a large enough effect in the repeat runs; an effect the other way counts as inactive or inconclusive; note: nearly all actives have a fitted effect of over 55% in size)
Procedure, shortened: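 Cells of the KeratinoSens line were plated at 1,500 per well and left for 5 h before compound transfer from DMSO stocks. After a 23 h incubation (37 C, 5% CO2), CellTiter-Fluor was added. Signal was taken as fluorescence intensity 1 h later.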

[2] = Nuclear factor erythroid 2-related factor 2/antioxidant responsive element (Nrf2/ARE) small molecule agonists: luciferase reporter gene qHTS assay in human keratinocytes (AID 1919969); note: nearly all actives have a fitted effect of over 35% in size
[3] = target: Gonadotropin-releasing hormone receptor (Homo sapiens) (UniProt P30968); assay: Human gonadotropin-releasing hormone receptor (GnRHR) small molecule agonists, calcium flux assay in GnRHR-HEK293 cells (AID 1920063); note: nearly all actives have a fitted effect of over 35% in size
Gonadotropin-releasing hormone receptor (Homo sapiens), sequence (P30968 whole entry, looked up): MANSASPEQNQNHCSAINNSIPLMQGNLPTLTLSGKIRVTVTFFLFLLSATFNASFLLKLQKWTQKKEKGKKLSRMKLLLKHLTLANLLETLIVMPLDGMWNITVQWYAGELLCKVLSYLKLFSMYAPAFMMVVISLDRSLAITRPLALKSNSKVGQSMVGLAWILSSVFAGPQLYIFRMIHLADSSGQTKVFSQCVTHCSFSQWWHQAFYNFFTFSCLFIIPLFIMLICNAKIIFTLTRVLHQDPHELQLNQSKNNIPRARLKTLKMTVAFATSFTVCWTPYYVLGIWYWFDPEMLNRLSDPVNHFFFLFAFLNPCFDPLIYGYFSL
Procedure, shortened: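 Compounds dissolved in DMSO are pin-transferred onto dye-loaded GnRHR-HEK293 cells, which were seeded 18 h before at 37 C/5% CO2. Calcium signal is read as fluorescence intensity at 1 s intervals for 3 min.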

[4] = target: KiSS-1 receptor (Homo sapiens) (UniProt Q969F8); assay: Human kisspeptin (KISS1R) small molecule agonists, calcium flux assay in KISS1R-HEK293 cells (AID 1920064; active = well fitted curve in the direction sought with a large enough effect in the repeat runs; an effect the other way counts as inactive or inconclusive)
KiSS-1 receptor (Homo sapiens), sequence (Q969F8 whole entry, looked up): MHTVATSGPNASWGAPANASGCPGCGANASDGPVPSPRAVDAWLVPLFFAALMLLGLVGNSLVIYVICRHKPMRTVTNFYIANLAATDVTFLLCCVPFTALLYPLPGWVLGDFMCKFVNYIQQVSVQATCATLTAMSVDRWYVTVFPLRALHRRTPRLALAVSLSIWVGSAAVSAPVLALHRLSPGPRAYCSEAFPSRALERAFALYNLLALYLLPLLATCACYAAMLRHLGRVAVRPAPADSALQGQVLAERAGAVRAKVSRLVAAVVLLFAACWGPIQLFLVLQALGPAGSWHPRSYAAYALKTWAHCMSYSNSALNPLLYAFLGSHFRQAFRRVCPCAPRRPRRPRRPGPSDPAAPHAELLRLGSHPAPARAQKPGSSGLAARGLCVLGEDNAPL
Procedure, shortened: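 Cell line: HEK293, stable human KISS1R. Dye loading 1 h at 37 C after 18 h culture. Read: kinetic fluorescence, 480/540 nm, 3 min at 1 s intervals.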

[5] = G protein-coupled receptor (GPCR) small molecule agonists, calcium flux assay: HEK293 wild type cell line counter screen (AID 1920065)
Procedure, shortened: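 Tox21 10K compounds, 15 concentrations each in triplicate, pin-transferred in DMSO onto dye-loaded cells; kinetic read at 480/540 nm for 3 min, 1 s intervals.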

[6] = p53 small molecule agonists, cell-based qHTS assay with human liver microsomes: qHTS cell viability counter screen (AID 1963579); note: nearly all actives have a fitted effect of over 45% in size
Procedure, shortened: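 Metabolically activated exposure: compounds, human liver microsomes and NADPH (0.5 mg/mL final apiece) were added to p53RE-bla cells seeded 5 h earlier, left 16 h at 37 C, and then assessed for viability by CellTiter-Glo luminescence.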

[7] = p53 small molecule agonists, cell-based qHTS assay with rat liver microsomes: qHTS cell viability counter screen (AID 1963580); note: nearly all actives have a fitted effect of over 45% in size
Procedure, shortened: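 Rat liver microsome (0.5 mg/mL final) and NADPH (0.5 mg/mL final) co-incubation with compounds for 16 h at 37 C on HCT-116 p53RE-bla cells; cytotoxicity taken from intracellular ATP luminescence.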

[8] = p53 small molecule agonists, cell-based qHTS assay: qHTS cell viability counter screen (AID 1963581); note: nearly all actives have a fitted effect of over 45% in size
Procedure, shortened: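 ATP content measured by luminescence in HCT-116 p53RE-bla cells treated 16 h at 37 C, same wells as the reporter screen.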

[9] = target: 5-hydroxytryptamine receptor 2A (Homo sapiens) (UniProt P28223); assay: 5-hydroxytryptamine receptor 2A (HTR2A) small molecule antagonists, cell-based qHTS assay (AID 1963586); note: nearly all actives have a fitted effect of over 45% in size
5-hydroxytryptamine receptor 2A (Homo sapiens), sequence (P28223 whole entry, looked up): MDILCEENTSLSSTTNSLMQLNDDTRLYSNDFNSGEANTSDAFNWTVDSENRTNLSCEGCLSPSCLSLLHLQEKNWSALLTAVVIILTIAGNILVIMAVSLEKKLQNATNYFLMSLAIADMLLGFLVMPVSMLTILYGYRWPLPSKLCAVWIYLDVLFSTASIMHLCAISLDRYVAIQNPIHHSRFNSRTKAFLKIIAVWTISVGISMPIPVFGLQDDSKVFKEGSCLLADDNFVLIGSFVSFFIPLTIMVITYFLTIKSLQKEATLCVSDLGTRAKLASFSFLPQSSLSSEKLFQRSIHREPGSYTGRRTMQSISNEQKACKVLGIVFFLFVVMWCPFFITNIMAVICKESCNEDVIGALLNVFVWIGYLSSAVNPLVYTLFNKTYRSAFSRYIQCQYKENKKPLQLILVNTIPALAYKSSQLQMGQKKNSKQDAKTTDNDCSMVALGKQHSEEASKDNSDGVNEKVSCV
Procedure, shortened: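 CHO cells stably expressing human HTR2A were plated for 18 h at 37 C, then loaded with calcium dye for 1 h. Compounds were preincubated 5 min at room temperature before DOI (4 nM solution) was added. Kinetic fluorescence was read for 3 min.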

[10] = target: 5-hydroxytryptamine receptor 2A (Homo sapiens) (UniProt P28223); assay: 5-hydroxytryptamine receptor 2A (HTR2A) small molecule agonists, cell-based qHTS assay (AID 1963587); note: nearly all actives have a fitted effect of over 30% in size
Procedure, shortened: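 Kinetic calcium-flux fluorescence (2 min, 1 sec intervals) after compound addition in agonist mode. HTR2A-CHO cells were cultured 18 h, then dye-loaded 1 h at 37 C.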

[11] = target: Muscarinic acetylcholine receptor M1 (Homo sapiens) (UniProt P11229); assay: Cholinergic receptor muscarinic 1 (CHRM1) small molecule agonists, cell-based qHTS assay (AID 1963589); note: nearly all actives have a fitted effect of over 35% in size
Muscarinic acetylcholine receptor M1 (Homo sapiens), sequence (P11229 whole entry, looked up): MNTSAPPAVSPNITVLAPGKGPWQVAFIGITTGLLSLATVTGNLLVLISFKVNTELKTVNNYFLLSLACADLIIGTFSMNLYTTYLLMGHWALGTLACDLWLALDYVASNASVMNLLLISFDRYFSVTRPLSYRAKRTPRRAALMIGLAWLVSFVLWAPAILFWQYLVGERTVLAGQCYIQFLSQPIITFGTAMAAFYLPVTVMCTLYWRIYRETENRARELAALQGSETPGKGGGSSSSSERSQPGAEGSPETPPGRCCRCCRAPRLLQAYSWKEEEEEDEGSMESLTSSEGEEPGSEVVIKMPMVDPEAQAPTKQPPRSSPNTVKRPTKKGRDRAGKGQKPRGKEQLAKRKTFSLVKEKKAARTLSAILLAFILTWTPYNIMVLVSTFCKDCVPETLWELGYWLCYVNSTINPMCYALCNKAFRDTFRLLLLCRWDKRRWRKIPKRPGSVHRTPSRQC
Procedure, shortened: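 Homogeneous fluorescence calcium flux, agonist mode. Human M1-expressing CHO cells; compound dosed at 15 concentrations, three independent runs; signal sampled every 1 sec.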

[12] = cAMP Responsive Elements (CRE) small molecule agonists, cell-based qHTS assay (AID 1963590)
Procedure, shortened: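 HEK 293T cells stably bearing CRE-bla were plated at 2,000 cells per well and rested 18 h. Compounds, positive controls or DMSO were added for 3 h at 37 C. LiveBLAzer B/G substrate was then loaded for 2 h at room temperature.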

[13] = cAMP Responsive Elements (CRE) small molecule antagonists, cell-based qHTS assay (AID 1963591; active = well fitted inhibition curve with a large enough effect in the signal ratio in the repeat runs, not every such curve was filed as active; the % refers to the signal ratio)
Procedure, shortened: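 First, CRE-bla HEK293T cells settled 18 h at 37 C. Next, compound and 0.25 uM final NKH477 were applied for 3 h. Last, LiveBLAzer B/G substrate was loaded for 2 h at room temperature.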

[14] = target: Beta-2 adrenergic receptor (Homo sapiens) (UniProt P07550); assay: Adrenergic beta2 receptor (ADRB2) small molecule antagonists, cell-based qHTS assay (AID 1963592); note: series mostly up to about 92 µM; nearly all actives have a fitted effect of over 50% in size
Beta-2 adrenergic receptor (Homo sapiens), sequence (P07550 whole entry, looked up): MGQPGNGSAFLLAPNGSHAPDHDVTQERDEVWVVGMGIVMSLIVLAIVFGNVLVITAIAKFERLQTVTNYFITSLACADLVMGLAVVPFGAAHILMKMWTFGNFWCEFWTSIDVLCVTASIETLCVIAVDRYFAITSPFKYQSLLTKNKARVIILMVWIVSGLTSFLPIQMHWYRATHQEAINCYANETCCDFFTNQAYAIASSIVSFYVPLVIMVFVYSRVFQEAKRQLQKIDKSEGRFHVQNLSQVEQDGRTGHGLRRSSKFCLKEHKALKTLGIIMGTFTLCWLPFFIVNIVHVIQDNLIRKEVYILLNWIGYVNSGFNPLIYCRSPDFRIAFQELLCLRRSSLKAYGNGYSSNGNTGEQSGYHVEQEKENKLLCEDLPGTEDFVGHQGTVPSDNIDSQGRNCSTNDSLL
Procedure, shortened: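 Assay format: CHO-ADRB2 cells, 18-20hr seeding at 37C/5% CO2, then compound plus 1nM isoproterenol agonist mix for 0.5hr RT. Homogeneous time-resolved fluorescence cAMP detection after 1hr, expressed as 665/615 nm ratio.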

[15] = target: D(2) dopamine receptor (Homo sapiens) (UniProt P14416); assay: Dopamine D2 receptor (DRD2) small molecule agonists, cell-based qHTS assay (AID 1963594); note: nearly all actives have a fitted effect of over 35% in size
D(2) dopamine receptor (Homo sapiens), sequence (P14416 whole entry, looked up): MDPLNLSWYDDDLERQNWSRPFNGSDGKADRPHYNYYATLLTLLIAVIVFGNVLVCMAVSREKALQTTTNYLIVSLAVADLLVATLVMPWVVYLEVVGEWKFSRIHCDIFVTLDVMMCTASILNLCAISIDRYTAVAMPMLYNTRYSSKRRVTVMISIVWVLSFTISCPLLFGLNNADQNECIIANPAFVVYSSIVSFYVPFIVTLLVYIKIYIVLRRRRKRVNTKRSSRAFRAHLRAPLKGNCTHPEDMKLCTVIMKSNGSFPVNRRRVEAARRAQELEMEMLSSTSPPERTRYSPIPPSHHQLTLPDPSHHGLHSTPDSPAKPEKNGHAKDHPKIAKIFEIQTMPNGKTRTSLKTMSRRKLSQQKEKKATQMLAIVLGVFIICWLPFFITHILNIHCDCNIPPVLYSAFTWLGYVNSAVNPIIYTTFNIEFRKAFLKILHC
Procedure, shortened: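 cAMP accumulation in DRD2-HEK293 cells measured by HTRF after 1 h detection; compounds added 10 min before NKH477 (200nM […]) forskolin-analogue stimulation, 30 min at room temperature, with Ro20-1724 present at 0.1 mM final.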

[16] = target: D(2) dopamine receptor (Homo sapiens) (UniProt P14416); assay: Dopamine D2 receptor (DRD2) small molecule antagonists, cell-based qHTS assay (AID 1963595; active = well fitted inhibition curve with a large enough effect in the signal ratio in the repeat runs, with a control signal flat; the % refers to the signal ratio)
Procedure, shortened: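 Antagonist mode in DRD2-HEK293 cells: after compound addition with 0.1 mM Ro20-1724, cells received quinpirole (12 nM) and NKH477 (200 nM) for 30 min at room temperature; HTRF cAMP read after 1 h detection.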

[17] = target: Beta-2 adrenergic receptor (Homo sapiens) (UniProt P07550); assay: Adrenergic beta2 receptor (ADRB2) small molecule agonists, cell-based qHTS assay (AID 1963593);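 note: CHO cells stably overexpressing human ADRB2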
Procedure, shortened: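 CHO cells stably over-expressing ADRB2 were plated overnight at 37C, then dosed with compounds plus a stimulation mix containing 100uM IBMX and 25uM Ro-20-1724 for 0.5hr at room temperature. cAMP was measured by HTRF competition, 1hr.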

[18] = target: Muscarinic acetylcholine receptor M1 (Homo sapiens) (UniProt P11229); assay: Cholinergic receptor muscarinic 1 (CHRM1) small molecule antagonists, cell-based qHTS assay (AID 1963588); note: nearly all actives have a fitted effect of over 40% in size
Procedure, shortened: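 Compounds were tested at 15 concentrations in three independent runs. Dye-loaded CHRM1-CHO cells were exposed 5 min at room temperature before stimulation by acetylcholine added at 50nM. Intracellular calcium was read kinetically on FDSS for 3 min.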

Measured: Potency

CCC(=O)C1CC(C(C)C)CC=C1C (stereo not given)
not listed: [17] | [18]
inactive: all other assays above

O=C1OC(=O)c2c(Br)c(Br)c(Br)c(Br)c21
not listed: [11] | [18]
inactive: all other assays above

CCN(C(=O)N(CC)c1ccccc1)c1ccccc1
not listed: [10] | [12] | [13] | [17]
inactive: all other assays above

CC(C)c1ccc2ncccc2c1
not listed: [10] | [13] | [17]
inactive: all other assays above

O=CNc1ccccc1
not listed: [15] | [17] | [18]
inactive: all other assays above

CCC(C(=O)NC(=O)NC(C)=O)c1ccccc1 (stereo not given)
not listed: [9]
inactive: all other assays above

CNC1CCCN(c2c(F)cc3c(=O)c(C(=O)O)cn(C4CC4)c3c2OC)C1 (stereo not given)
not listed: [15] | [17] | [18]
inactive: all other assays above

CN1C(CSCC(F)(F)F)Nc2cc(Cl)c(S(N)(=O)=O)cc2S1(=O)=O (stereo not given)
not listed: [9]
inactive: all other assays above
